Reference: paper PMC5540273 (PLoS ONE, 2017)

Tests used:
Conditions in all cases: concentration: 1 μM, replicates: in singlicate; n = 1
[1] = system: JAK1(JH2domain-pseudokinase)
[2] = system: JAK2(JH1domain-catalytic)
[3] = system: JAK3(JH1domain-catalytic)
JNK1 = system: T1, JNK1
T1 construct: gene MAPK8

JNK2 = system: T2, JNK2
T2 construct: gene MAPK9

JNK3 = system: T3, JNK3
T3 construct: gene MAPK10

KIT-autoinhibited = system: KIT-autoinhibited
KIT = system: KIT
LATS1 = system: LATS1
LATS2 = system: LATS2
LCK = system: LCK
LIMK1 = system: LIMK1
LIMK2 = system: LIMK2
LKB1 = system: T4, LKB1
T4 construct: gene STK11

LOK = system: T5, LOK
T5 construct: gene STK10

LRRK2 = system: LRRK2
LTK = system: LTK
LYN = system: LYN
LZK = system: T6, LZK
T6 construct: gene MAP3K13

MAK = system: MAK
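Also: KINOMEscan kinase panel screen.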

Row | SMILES | %Inh [1] [%] | %Inh [2] [%] | %Inh [3] [%] | %Inh (JNK1) [%] | %Inh (JNK2) [%] | %Inh (JNK3) [%] | %Inh (KIT-autoinhibited) [%] | %Inh (KIT) [%] | %Inh (LATS1) [%] | %Inh (LATS2) [%] | %Inh (LCK) [%] | %Inh (LIMK1) [%] | %Inh (LIMK2) [%] | %Inh (LKB1) [%] | %Inh (LOK) [%] | %Inh (LRRK2) [%] | %Inh (LTK) [%] | %Inh (LYN) [%] | %Inh (LZK) [%] | %Inh (MAK) [%]
1 | CC(C)c1nc(-c2cccc(NS(=O)(=O)c3c(F)cccc3F)c2F)c(-c2ccnc(Nc3ccc(N4CCOCC4)nc3)n2)s1 [GSK2008607] | 0 | 91.2 | 99.6 | 3 | 40 | 15 | 0 | 99.9 | 0 | 11 | 99.8 | 99.9 | 100 | 9 | 99.8 | 0 | 0 | 98.5 | 95.8 | 100
2 | COc1cccc(C(=O)Nc2cccc(Oc3ccc4nc(NC(=O)C5CC5)cn4n3)c2)c1 | 8 | 13 | 0 | 0 | 10 | 0 | 99.7 | 100 | 0 | 0 | 99.2 | 19 | 23 | 0 | 96.2 | 3 | 27 | 92.9 | 0 | 0
3 | CCn1c(-c2nonc2N)nc2c(C#CC(C)(C)O)nc(OC[C@H](N)c3ccccc3)cc21 [GSK943949] | 0 | 8 | 4 | 0 | 0 | 0 | 4 | 0 | 59 | 100 | 1 | 11 | 6 | 31 | 1 | 14 | 0 | 1 | 0 | 0
4 | Cc1cccc(NC(=O)Nc2ccc(Oc3ncnc4ccn(C)c34)cc2)c1 | 30 | 0 | 9 | 9 | 0 | 0 | 97 | 100 | 5 | 0 | 0 | 7 | 0 | 42 | 86 | 0 | 17 | 7 | 0 | 0
5 | COc1cc(Nc2nccc(-c3c(-c4cccc(NC(=O)c5c(F)cccc5F)c4)nn4ncccc34)n2)cc(OC)c1OC [GSK327238] | 0 | 6 | 59 | 39 | 71 | 23 | 31 | 100 | 44 | 28 | 99.8 | 42 | 8 | 0 | 99.3 | 0 | 61 | 99.3 | 0 | 12
6 | Fc1ccc(-c2ncn(C3CCNCC3)c2-c2ccnc(Oc3ccc(-c4ccccc4)cc3)n2)cc1 [SB-245391] | 0 | 50 | 41 | 36 | 66 | 46 | 0 | 17 | 0 | 21 | 0 | 0 | 0 | 0 | 21 | 0 | 12 | 9 | 0 | 10
7 | CN(c1ccc(NC(=O)Nc2cc(C(F)(F)F)ccc2F)cc1)c1ccnc(Nc2ccc(S(N)(=O)=O)cc2)n1 [GW809893] | 16 | 94.7 | 51 | 8 | 51 | 0 | 16 | 99.5 | 0 | 0 | 99.6 | 89 | 84 | 0 | 100 | 72 | 95.7 | 96.4 | 0 | 95.7
8 | CSc1cccc2c(-c3ccncn3)c(-c3ccc(F)cc3)nn12 [GW514786] | 9 | 9 | 0 | 24 | 71 | 75 | 0 | 0 | 0 | 16 | 20 | 11 | 0 | 0 | 0 | 34 | 0 | 0 | 20 | 0
9 | CN(C)S(=O)(=O)c1cc(-c2ccc3nccc(-c4cccc(S(N)(=O)=O)c4)c3c2)cnc1N [GSK1669921] | 12 | 24 | 0 | 17 | 0 | 0 | 0 | 21 | 0 | 14 | 7 | 86 | 5 | 0 | 0 | 27 | 39 | 0 | 0 | 19
